Assay outcomes from PubChem BioAssay.
The list is not random: actives were taken first. Their share in the collection is about 7%.
DRD3 agonist: D3 dopamine receptor (human) agonism | P35462 | 0.58% of 410,000 active | max activation, % | AID 652048 | D3R DiscoveRx beta-arrestin cells, luminescence, 90 min; in the data active = max activation above about 30%
Target sequence (P35462 whole entry, looked up): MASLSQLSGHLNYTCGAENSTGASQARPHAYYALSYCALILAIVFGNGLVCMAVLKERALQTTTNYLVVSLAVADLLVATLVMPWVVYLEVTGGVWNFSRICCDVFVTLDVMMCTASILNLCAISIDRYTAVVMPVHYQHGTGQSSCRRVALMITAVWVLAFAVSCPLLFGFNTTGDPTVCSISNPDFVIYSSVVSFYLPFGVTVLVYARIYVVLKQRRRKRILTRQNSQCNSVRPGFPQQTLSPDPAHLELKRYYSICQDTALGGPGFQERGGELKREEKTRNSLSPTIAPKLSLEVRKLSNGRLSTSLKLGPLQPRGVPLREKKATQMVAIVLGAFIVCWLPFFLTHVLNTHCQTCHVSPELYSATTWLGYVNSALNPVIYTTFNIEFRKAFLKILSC
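Agonist mode: compounds and dopamine controls were applied to plated cells for 90 min at 37 degrees C after an overnight attachment at 1500 cells/well. Luminescent read-out followed 30 - 60 minutes at room temperature with DiscoveRx detection reagent.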
a7 integrin act: activators of alpha7 integrin expression for muscular dystrophy. alpha7betagal myoblasts, beta-gal FDG fluorescence, 48 h. Potency, µM (highest dose often 38.3 µM), actives largely listed as activators. 0.064% of 350,000 active. AID 624291; also: nearly all actives have a fitted effect of over 60% in size
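Alpha7betagal+/- myoblasts (passage 13) were plated 16-24 hr, then exposed to compounds (1:260 dilution of DMSO stock) for 48 hours at 37C. After MPER lysis, β-galactosidase reporter activity was read as FDG fluorescence (ex 480/em 540) after 30 minutes.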
DRD3 antagonist: blocks the human D3 dopamine receptor; P35462; D3R cells, DiscoveRx beta-arrestin luminescence, antagonist mode; hits give low values; max response, negative = inhibition, %; 2.5% of 360,000 active; in the data active = max response below about -50%; inconclusive = no clear call, values can overlap the other calls
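Cells expressing the human receptor were seeded at 1500 cells/well, incubated overnight at 37 degrees C in 5% CO2, then exposed to library compounds with dopamine controls for 90 minutes at 37 degrees C before luminescent detection.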
ATXN2 expr inh: inhibitors of ATXN2 expression | HEK-293 ATXN2-luciferase reporter, luminescence, 24 h | Potency, µM (top dose mostly 57 µM), actives largely listed as inhibitors | 0.72% of 360,000 active; also: nearly all actives have a fitted effect of over 55% in size
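qHTS (up to 57 uM final) was run with 24 h compound exposure of reporter cells at 37 °C. Each well was multiplexed: SteadyGlo luminescence measured ATXN2-luciferase expression after a fluorogenic Gly-Phe-AFC viability readout (25 uM final).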
ATXN viability: reduces viability in counter-screen for ATXN expression inhibitors | S2 cells (HEK-293 line with an ATXN2-luciferase reporter) viability, CellTiter-Fluor protease fluorescence, 24 h | Potency, µM (doses to about 56.7 µM), usual class: cytotoxic | AID 651635 | 0.49% of 400,000 active; also: nearly all actives have a fitted effect of over 40% in size
IL1B secr inh: inhibitors of inflammasome signaling (IL-1 beta secretion); activity change, % at 57.5 µM; THP-1 LPS/ATP IL-1B secretion, AlphaLISA, 16 h; hits give low values; 4.7% of 360,000 active; in the data active = activity change below about -50%; inconclusive = mostly about -30% to -49%
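THP-1 cells pretreated 1 hr with compounds (up to 57.5 uM final), then stimulated with LPS (250 ng/mL final) plus ATP (1.25 mM final); secreted IL-1B measured by AlphaLISA after 16 hr, decreased signal indicating inhibition.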
A number is an active result; – = inactive; ? = inconclusive; · = no result given; [ ] = remark or other dose. Unless noted, calls follow the shape of the dose curve; as a rule, active = well fitted curve in the direction sought with a large enough effect; inconclusive = small, poorly fitted or top-dose-only effect, or another doubt; inactive = no such curve, though single readings can be large; an effect the other way counts as inactive or inconclusive.

SMILES	DRD3 agonist	a7 integrin act	DRD3 antagonist	ATXN2 expr inh	ATXN viability	IL1B secr inh
CN1CCN(CCCN(Cc2cccs2)C(=S)Nc2ccc(Cl)cc2)CC1	–	–	?	–	–	-65.0
Cc1ccccc1NC(=O)Cn1c(=O)n(Cc2ccccc2)c(=O)c2sc3ccccc3c21	–	·	·	–	?	·
Cc1cc2nc(-c3ccc(SCC(=O)N4CCOCC4)nc3)[nH]c2cc1C	–	–[7.66 µM]	–	–	–	?
COC(CN(C(=O)CCl)C(C(=O)NC1CCCCC1)c1ccccc1C)OC (centres undefined)	–	–	–	?	?	-104
COc1ccc(C(=O)CC2(O)C(=O)Nc3c(Cl)ccc(Cl)c32)cc1 (centres undefined)	·	·	·	–	·	·
Cc1ccc(S(=O)(=O)N2CCc3c2cc([N+](=O)[O-])cc3[N+](=O)[O-])cc1	–	–	–	–	–	?
C[C@@H]1CN([C@H](C)CO)C(=O)c2cc(NC(=O)Nc3ccc(F)cc3)ccc2O[C@H]1CN(C)C(=O)Nc1ccc(C(F)(F)F)cc1	–	–	–	?	?	-72
C=CCn1cc(-c2ccc(Cl)cc2)cc(C#N)c1=O	–	–	–	–	–	–
CCOC(=O)c1nn(C)c(C)c1Cl	–	–	-71.3	–	–	–
COC(=O)[C@]12CCCCC=C1N(Cc1cccc3ccccc13)C(=O)[C@H](CC(=O)NCc1cccs1)C2	–	·	–	?	?	-60
COC(=O)c1c(NC(=O)C(=O)NCCCN2CCOCC2)sc2c1CCC2	–	–	–	–	–	–
CCOc1ccc(S(=O)(=O)N2CCOCC2)cc1NC(=O)CN1C(=O)NC2(CCCCC2)C1=O	–	–	–	–	–	–
O=C(Nc1ccc2c(c1)nc1n2CCN(Cc2ccccc2)C1)c1cccs1	–	–	–	·	·	-94.1
COc1cc(Cn2c(-c3nonc3N)nc3ccccc32)ccc1C	–	–	–	?	?	–
CCOc1cc2nc(-c3ccc(OC)c(OC)c3)nc(NCCCN3CCOCC3)c2cc1OC	–	–	–	–	–	-60
Cc1c(C(=O)Nc2ccccc2)sc2ncn(CC(=O)N3CCCCC3)c(=O)c12	–	–	–	–	–	–
Cc1cc(C)cc(N=Cc2ccc([N+](=O)[O-])s2)c1	–	–	?	?	?	-104
C/C(=N\Nc1cc(N2CCOCC2)ncn1)c1ccccc1	–	–	–	·	–	-79
c1ccc(CNc2nc(NCCOc3ccccc3)c3sccc3n2)cc1	–	·	–	28.2µM	·	·
CC1=C/C(=N\OS(=O)(=O)c2ccccc2)C(C(C)C)=CC1=O	–	–	–	?	·	-95
Cc1ccccc1C(=O)O/N=C(\N)Cc1cccs1	–	–	–	–	?	-60.9
COc1cccc(C(c2nnnn2C(C)(C)C)N2CCN(C3CCCCC3)CC2)c1OC (centres undefined)	–	–	–	–	–	–
O=C(O)CN1C(=O)C=CC1=O	–	–	–	·	?	–
Cc1cc(OCC(=O)NCCO)ccc1Cl	–	–	–	–	–	–
O=C1NC(=O)C(=Cc2ccco2)S1	–	–	–	–	–	–
SMILES	DRD3 agonist	a7 integrin act	DRD3 antagonist	ATXN2 expr inh	ATXN viability	IL1B secr inh
COc1cc2c(cc1OC)C(COc1ccc3c(C)cc(=O)oc3c1)N(C(=O)CC(C)C)CC2 (centres undefined)	–	·	·	–	?	·
Cc1ccc(/C=C2\CCC3=C2OC(N)=C(C#N)C3c2ccc(C)cc2)cc1 (centres undefined)	–	–	–	–	·	-70
COC(=O)COc1nsnc1N1CCOCC1	–	–	–	–	–	–
CCOc1ccc(CCN2C(=O)C(=O)N([C@@H](CC(C)C)CN3CCC[C@H]3CN3C(=O)C(=O)NC[C@@H]3CC(C)C)C[C@@H]2Cc2ccc(O)cc2)cc1	–	·	–	–	–	-72
CCOc1ccc(CCN2C(=O)C(=O)N([C@@H](Cc3ccccc3)CN3CCC[C@H]3CN3C(=O)C(=O)NC[C@@H]3Cc3ccc(O)cc3)C[C@@H]2Cc2ccc(O)cc2)cc1	–	·	–	–	–	-60
CC(C)(C)c1ccc(OCCCn2ccnc2)cc1	–	–	–	–	–	-68
CCN(CC(O)COc1ccc(OCC(O)CN(CC)C2CCCCC2)cc1)C1CCCCC1 (centres undefined)	–	–	–	–	–	-66
